Source: PubChem BioAssay
Inconclusive results are not listed. Activity calls are given as the source filed them.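 Rule for the calls, unless noted: active = inhibition above the screen-wide mean plus 3 SD, about 51%; inactive = the rest.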

Legend:
[1] = rapamycin-like changes in RPL19A-GFP expression – cell-based, S. cerevisiae, multiplex flow cytometry, primary screen (AID 1862; in the data active = percent of DMSO control GFP below about 86%;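 note: lower values mimic rapamycin by blocking the RPL19A rise seen in DMSO cells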); details: S. cerevisiae RPL19A-GFP strain, flow cytometry fluorescence, 3 h; at 10 µM; stronger effect = lower value
[2] = TOR pathway GLN3 branch reporter MEP2-GFP changes – S. cerevisiae, multiplex flow cytometry, primary screen (AID 1867;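 active = GFP response, as percent of the DMSO control, above the screen-wide mean plus 3 SD, about 139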;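 note: median GFP channel fluorescence of barcode-gated MEP2-GFP cells measured by flow cytometry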); details: S. cerevisiae MEP2-GFP strain, 3 h, at 10 µM, stronger effect = higher value, 100% means same as DMSO wells
[3] = TOR pathway RTG branch CIT2 reporter changes – S. cerevisiae, GFP fusion, multiplex flow cytometry, primary screen (AID 1870;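 active = percent response above a set limit, the screen-wide mean plus 3 SD, cut at about 130% in these data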;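 note: barcoded CIT2-GFP strain pooled with four other GFP strains with rapamycin as positive control; median GFP fluorescence per well over plate mean of DMSO wells so 100% = DMSO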); details: S. cerevisiae CIT2-GFP expression, 3 h, at 10 µM, stronger effect = higher value
[4] = TOR pathway LAP4-GFP level changes – S. cerevisiae, multiplex flow cytometry, primary screen (AID 1873;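 active = GFP signal, as percent of the solvent control, above the screen mean plus 3 SD, about 149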); details: S. cerevisiae LAP4-GFP expression, 3 h, at 10 µM, stronger effect = higher value
[5] = yeast AGP1-GFP level changes, GLN3 branch – cell-based, multiplex flow cytometry, S. cerevisiae, primary screen (AID 1887;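 active = GFP signal above the screen-wide mean plus 3 SD, that is over about 124.5% of the solvent control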;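 note: AGP1-GFP fusion strain of S. cerevisiae within a five-strain barcoded multiplex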); details: 3 h, at 10 µM, stronger effect = higher value
[6] = reduced mouse 2C T cell binding to pMHC/ICAM-1 vesicles – MLPCN validation set, flow cytometry, LFA-1/ICAM-1 modulator project, pilot screen (AID 2523;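 active = response below a set limit, under 55% cells CD8-positive and vesicle-bound, and CD8 cells' 90th-percentile brightness under 279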;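 for vesicle binding response: mean PE anti-B7-1 fluorescence of CD8+ cells relative to row control; 100% = QL9-loaded vesicles with DMSO vehicle in the same plate row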); details: 2C mouse CD8+ T cells, at 7 µM, stronger effect = lower value; double positive events: measured here: CD8+/vesicle+ event percentage
[7] = target: Integrin beta-1 (Homo sapiens) + Integrin alpha-4 (Homo sapiens) (UniProt P13612+P05556); test: alpha4beta1 integrin LIBS antibody binding reduction – U937 cells, HUTS-21 mAb, flow cytometry, validation set, VLA-4 allosteric modulator project, pilot screen (AID 2674;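 active = inhibition above 50%, about 3 SD of the validation set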;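 note: antibody binding induced by the VLA-4 ligand LDV present at three times its Kd; 0% = LDV ligand with antibody and no compound and 100% = antibody without LDV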); details: HUTS-21 LIBS mAb binding, at 6.7 µM, stronger effect = higher value, binding induced by LDV ligand
[8] = calorie-restriction mimetic ROS inhibitors, yeast – validation compound set, pilot screen (AID 2706;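 active = superoxide response below 65% of plate, a cut near 3 SD across the whole screen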;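 note: yeast exposed to compound for one week at 30 degrees C before staining; 100% = mean of all compound wells on the same plate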); details: S. cerevisiae aging, superoxide DHE fluorescence; at 10 µM; stronger effect = lower value
[9] = target: Beta-adrenergic receptor kinase 1 (Homo sapiens) (UniProt P25098); test: GRK2 binders displacing RNA aptamer, biochemical, validation, human GRK2, bead flow cytometry (AID 488806;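 active = aptamer binding inhibition above 30%, about 3 SD of noise from non-fluorescent compounds; inactive = inhibition at or below 30%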); details: bead-bound GRK2, FAM-aptamer displacement, at 10 µM, stronger effect = higher value
[10] = target: Beta-2 adrenergic receptor (Homo sapiens) (UniProt P07550); test: agonist-induced loss of surface beta2AR – cell-based, FAP fluorogen, flow cytometry, validation set, pilot screen (AID 504459;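 active = percent response above 42, roughly 3 SD of non-fluorescent test compounds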;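 note: agonist-driven loss of surface beta2AR via internalization measured by FAP dye flow cytometry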); details: Am2.2-beta2AR cells, at 10 µM, stronger effect = higher value
[11] = target: AP-2 complex subunit beta (Homo sapiens) (UniProt P63010); test: beta-arrestin/AP2 interaction blockers – biochemical, validation set, GST-AP2 beads, flow cytometry, pilot screen (AID 504541;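 active = inhibition above 54%, about 3 SD of non-fluorescent compounds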;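 note: AP2 carries R879A mutation and is captured from E. coli lysate; bead-bound FITC arrestin peptide fluorescence measuring arrestin peptide binding to AP2; 0% = DMSO wells and 100% = excess unlabeled arrestin peptide control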); details: FITC arrestin peptide, at 10 µM, stronger effect = higher value, AP2 beta2 appendage fragment, R879A mutant
[12] = cytosolic pH regulators acting via V-ATPase – S. cerevisiae, pHLuorin, HTS validation (AID 504600; in the data active = response above about 15%;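 note: plate controls were DMSO for no effect and reference compound for full effect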); details: V-ATPase proton transport, at 10 µM, stronger effect = higher value
[13] = system: anti-desmoglein-3 scFv antibody binding to human DSG3; test: blockers of pathogenic pemphigus antibody–desmoglein-3 binding – biochemical, validation compound set, bead-based, flow cytometry, pilot screen (AID 588368;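 active = binding below the plate cutoff, the plate median minus 3 SD, with a reading above zero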;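 note: signal is the median channel fluorescence of bead-bound GFP antibody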); details: Protein G beads, DSG3-Fc, scFv-GFP binding, at 10 µM, stronger effect = lower value
[14] = Nile Red efflux blockade in pump-expressing yeast – validation compound set, multiplex, phenotypic, pilot screen (AID 588506;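 active = efflux inhibition above 0.42, the validation set average plus 4 SD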;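 note: Nile Red retained in cells so higher fluorescence means more efflux inhibition; 0 = negative control wells and 1 = enniatin B 25 µM full block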); details: S. cerevisiae pump-expressing triplex, Nile Red efflux flow cytometry; at 10 µM; stronger effect = higher value; the pumps come from Candida albicans
[15] = target: ATP-binding cassette sub-family B member 6 (Homo sapiens) (UniProt Q9NP58); test: blockers of ABCB6-driven porphyrin uptake – K562-ABCB6 cells, flow cytometry, validation set, pilot screen (AID 588550); details: K562-ABCB6 porphyrin accumulation, 1 h, at 10 µM, stronger effect = higher value;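 note: 0% = DMSO wells and 100% = benzethonium chloride 70 µM positive control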
[16] = AML differentiation inducers, ER-HoxA9 marrow cells – cell-based, GFP/MAC1 double positive, flow cytometry, validation set, primary screen (AID 588685;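 active = differentiation response of at least 50%, scaled between solvent and reference control, from cells with both markers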;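 note: compound exposure lasts four days before antibody staining and flow analysis; 0% = DMSO wells and 100% = 5 µM fulvestrant positive control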); details: stronger effect = higher value, normalized: vehicle 0, fulvestrant 100

Beta-adrenergic receptor kinase 1 (Homo sapiens), sequence (P25098 whole entry, looked up): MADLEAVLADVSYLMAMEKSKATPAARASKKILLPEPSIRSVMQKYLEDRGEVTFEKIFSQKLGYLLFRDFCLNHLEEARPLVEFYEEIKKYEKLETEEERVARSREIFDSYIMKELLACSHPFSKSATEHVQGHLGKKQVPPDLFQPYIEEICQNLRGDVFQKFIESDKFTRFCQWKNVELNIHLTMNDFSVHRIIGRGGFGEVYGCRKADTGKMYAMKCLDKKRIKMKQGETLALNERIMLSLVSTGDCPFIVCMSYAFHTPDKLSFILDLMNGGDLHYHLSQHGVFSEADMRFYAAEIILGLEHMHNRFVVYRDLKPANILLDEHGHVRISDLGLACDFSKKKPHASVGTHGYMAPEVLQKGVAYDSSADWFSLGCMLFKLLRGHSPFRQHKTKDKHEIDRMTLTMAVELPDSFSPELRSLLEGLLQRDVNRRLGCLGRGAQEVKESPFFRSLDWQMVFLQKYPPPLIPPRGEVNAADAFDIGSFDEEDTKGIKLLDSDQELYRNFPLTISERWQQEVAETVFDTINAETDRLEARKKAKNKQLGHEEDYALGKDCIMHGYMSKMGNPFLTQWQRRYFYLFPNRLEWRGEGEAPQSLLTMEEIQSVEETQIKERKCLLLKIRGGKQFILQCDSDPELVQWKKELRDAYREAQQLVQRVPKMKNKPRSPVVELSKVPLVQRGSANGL
Beta-2 adrenergic receptor (Homo sapiens), sequence (P07550 whole entry, looked up): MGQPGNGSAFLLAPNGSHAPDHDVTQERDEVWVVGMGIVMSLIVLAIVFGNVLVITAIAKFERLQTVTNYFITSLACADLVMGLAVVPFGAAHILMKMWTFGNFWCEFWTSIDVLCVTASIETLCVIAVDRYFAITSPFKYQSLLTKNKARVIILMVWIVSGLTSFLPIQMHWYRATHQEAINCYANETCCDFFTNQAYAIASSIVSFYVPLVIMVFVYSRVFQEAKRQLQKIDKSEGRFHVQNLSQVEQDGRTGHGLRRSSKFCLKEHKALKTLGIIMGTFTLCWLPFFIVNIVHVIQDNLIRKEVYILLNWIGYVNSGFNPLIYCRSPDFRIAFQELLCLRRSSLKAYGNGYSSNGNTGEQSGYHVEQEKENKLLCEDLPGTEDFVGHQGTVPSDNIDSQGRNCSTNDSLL
ATP-binding cassette sub-family B member 6 (Homo sapiens), sequence (Q9NP58 whole entry, looked up): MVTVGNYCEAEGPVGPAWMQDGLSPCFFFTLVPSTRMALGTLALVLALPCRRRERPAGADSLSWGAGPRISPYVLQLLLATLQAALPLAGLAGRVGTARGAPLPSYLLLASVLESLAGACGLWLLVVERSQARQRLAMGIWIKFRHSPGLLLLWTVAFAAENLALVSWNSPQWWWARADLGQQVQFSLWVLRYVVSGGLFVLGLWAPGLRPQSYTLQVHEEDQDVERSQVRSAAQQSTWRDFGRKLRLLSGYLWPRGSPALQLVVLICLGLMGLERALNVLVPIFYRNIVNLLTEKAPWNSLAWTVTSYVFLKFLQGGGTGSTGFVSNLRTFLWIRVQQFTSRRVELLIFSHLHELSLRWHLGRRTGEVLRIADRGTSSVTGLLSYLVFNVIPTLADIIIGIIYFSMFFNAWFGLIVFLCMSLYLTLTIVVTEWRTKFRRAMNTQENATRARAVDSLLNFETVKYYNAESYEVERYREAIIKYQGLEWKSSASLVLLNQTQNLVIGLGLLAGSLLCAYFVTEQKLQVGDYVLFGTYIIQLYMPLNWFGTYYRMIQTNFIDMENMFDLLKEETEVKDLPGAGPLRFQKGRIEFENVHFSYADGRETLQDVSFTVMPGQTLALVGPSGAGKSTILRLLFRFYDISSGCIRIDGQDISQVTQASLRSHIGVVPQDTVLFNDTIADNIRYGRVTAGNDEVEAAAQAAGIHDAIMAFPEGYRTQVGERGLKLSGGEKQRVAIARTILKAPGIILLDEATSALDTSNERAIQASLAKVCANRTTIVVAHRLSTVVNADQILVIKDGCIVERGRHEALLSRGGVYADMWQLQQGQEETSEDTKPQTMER
AP-2 complex subunit beta (Homo sapiens), sequence (P63010 whole entry, looked up, the tested form may be a part, one chain of several): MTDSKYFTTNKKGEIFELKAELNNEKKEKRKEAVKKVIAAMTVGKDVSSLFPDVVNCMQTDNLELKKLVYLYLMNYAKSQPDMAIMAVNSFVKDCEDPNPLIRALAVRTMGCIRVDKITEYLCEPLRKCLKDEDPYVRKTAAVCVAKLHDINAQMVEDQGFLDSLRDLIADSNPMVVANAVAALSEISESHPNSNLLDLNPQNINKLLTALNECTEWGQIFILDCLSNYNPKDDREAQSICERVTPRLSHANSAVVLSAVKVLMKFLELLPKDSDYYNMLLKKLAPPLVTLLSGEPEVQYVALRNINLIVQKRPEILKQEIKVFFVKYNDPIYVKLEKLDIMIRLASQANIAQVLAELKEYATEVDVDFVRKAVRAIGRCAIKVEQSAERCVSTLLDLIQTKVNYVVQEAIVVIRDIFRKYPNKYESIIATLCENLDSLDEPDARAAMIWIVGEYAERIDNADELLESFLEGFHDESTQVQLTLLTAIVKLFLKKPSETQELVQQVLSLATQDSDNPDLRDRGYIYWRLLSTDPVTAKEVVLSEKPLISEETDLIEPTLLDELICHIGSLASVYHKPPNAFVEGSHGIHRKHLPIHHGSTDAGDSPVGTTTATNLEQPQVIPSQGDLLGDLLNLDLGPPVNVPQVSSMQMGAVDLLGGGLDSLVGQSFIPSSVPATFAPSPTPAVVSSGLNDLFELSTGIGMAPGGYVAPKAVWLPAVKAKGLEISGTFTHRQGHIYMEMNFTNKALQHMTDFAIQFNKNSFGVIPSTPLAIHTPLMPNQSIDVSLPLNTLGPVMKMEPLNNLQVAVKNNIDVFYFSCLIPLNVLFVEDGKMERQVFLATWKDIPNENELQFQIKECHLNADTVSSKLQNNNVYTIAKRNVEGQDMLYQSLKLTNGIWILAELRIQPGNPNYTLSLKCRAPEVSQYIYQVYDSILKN
Integrin beta-1 (Homo sapiens) + Integrin alpha-4 (Homo sapiens), sequence (P05556 whole entry, looked up): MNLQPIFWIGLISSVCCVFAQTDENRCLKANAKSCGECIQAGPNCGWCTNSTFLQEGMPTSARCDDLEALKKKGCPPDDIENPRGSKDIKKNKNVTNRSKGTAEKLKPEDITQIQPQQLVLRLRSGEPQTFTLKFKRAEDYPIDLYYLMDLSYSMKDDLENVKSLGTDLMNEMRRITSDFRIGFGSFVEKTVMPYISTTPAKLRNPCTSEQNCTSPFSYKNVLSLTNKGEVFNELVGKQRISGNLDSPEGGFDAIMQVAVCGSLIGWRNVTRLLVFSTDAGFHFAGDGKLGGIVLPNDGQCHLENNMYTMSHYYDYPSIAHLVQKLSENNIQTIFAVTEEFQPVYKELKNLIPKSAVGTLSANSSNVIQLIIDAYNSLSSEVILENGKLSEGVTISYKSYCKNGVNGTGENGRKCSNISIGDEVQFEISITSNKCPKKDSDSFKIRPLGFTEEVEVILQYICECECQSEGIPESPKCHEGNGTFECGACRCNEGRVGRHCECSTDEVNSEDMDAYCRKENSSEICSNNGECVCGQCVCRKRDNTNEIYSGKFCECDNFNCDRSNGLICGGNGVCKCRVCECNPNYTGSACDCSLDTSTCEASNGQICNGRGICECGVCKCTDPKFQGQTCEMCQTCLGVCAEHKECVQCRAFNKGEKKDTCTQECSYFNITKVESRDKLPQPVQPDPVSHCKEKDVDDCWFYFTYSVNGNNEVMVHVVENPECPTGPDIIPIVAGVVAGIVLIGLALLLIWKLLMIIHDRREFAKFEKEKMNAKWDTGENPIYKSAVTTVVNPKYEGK
Integrin beta-1 (Homo sapiens) + Integrin alpha-4 (Homo sapiens), sequence (P13612 whole entry, looked up): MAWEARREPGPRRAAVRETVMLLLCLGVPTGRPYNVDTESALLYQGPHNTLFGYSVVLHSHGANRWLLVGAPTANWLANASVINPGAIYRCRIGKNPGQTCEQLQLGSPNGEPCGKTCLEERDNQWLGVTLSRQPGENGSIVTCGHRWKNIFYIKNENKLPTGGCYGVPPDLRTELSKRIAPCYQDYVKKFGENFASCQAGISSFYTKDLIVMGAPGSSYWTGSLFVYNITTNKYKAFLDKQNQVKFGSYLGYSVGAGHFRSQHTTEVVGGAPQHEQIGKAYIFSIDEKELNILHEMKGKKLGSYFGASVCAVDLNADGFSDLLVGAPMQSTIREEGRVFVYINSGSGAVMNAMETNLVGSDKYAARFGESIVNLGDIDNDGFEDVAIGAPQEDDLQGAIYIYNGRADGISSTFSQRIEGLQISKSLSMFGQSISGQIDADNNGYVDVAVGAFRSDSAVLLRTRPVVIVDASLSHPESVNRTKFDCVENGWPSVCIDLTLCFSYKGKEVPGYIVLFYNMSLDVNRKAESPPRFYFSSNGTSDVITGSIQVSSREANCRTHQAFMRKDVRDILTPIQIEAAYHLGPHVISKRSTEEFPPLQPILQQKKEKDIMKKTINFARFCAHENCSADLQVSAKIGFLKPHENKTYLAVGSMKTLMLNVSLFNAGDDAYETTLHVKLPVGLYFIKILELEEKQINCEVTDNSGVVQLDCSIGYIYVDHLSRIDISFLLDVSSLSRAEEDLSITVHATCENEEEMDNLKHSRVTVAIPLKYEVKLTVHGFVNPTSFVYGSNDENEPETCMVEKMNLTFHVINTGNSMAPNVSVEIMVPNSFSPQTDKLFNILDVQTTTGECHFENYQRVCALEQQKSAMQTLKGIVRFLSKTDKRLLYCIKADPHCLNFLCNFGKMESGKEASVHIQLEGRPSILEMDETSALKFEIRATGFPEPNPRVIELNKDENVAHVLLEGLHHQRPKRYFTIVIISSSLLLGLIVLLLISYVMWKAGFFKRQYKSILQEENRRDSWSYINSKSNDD

COc1ccc(-n2cc(CNCc3cccnc3)c(-c3cccc(F)c3)n2)cc1
inactive: percent of DMSO control GFP [1] 105% | GFP response vs DMSO [2] 97.2% | percent response of DMSO control [3] 115% | GFP response vs DMSO [4] 110% | GFP response, % of DMSO [5] 99.1% | vesicle binding response [6] 314% | inhibition [7] -4.6% | superoxide response (% of plate) [8] 89.3% | aptamer binding inhibition [9] 0% | response [10] -13.2% | inhibition [11] -5.67% | response [12] -0.1% | binding (% of control) [13] 104% | efflux inhibition (fraction of control) [14] -0.26 | inhibition [15] 20% | differentiation response [16] 4.15%
64.8%: double positive events [6]

CC(C)N(C(=O)Cc1ccccc1[N+](=O)[O-])C(C)C
60.4%: double positive events [6]
inactive: percent of DMSO control GFP [1] 104% | GFP response vs DMSO [2] 96.3% | percent response of DMSO control [3] 102% | GFP response vs DMSO [4] 92.2% | GFP response, % of DMSO [5] 104% | vesicle binding response [6] 240% | inhibition [7] 3.67% | superoxide response (% of plate) [8] 104% | aptamer binding inhibition [9] 2% | response [10] -2.55% | inhibition [11] -8.88% | response [12] 1.74% | binding (% of control) [13] 103% | efflux inhibition (fraction of control) [14] -0.13 | inhibition [15] 5% | differentiation response [16] -26.4%

O=C(Oc1ccc2c3c(c(=O)oc2c1)CCCC3)c1ccco1
active: efflux inhibition (fraction of control) [14] 0.62
62.5%: double positive events [6]
inactive: percent of DMSO control GFP [1] 101% | GFP response vs DMSO [2] 101% | percent response of DMSO control [3] 96% | GFP response vs DMSO [4] 102% | GFP response, % of DMSO [5] 85% | vesicle binding response [6] 126% | inhibition [7] -6.04% | superoxide response (% of plate) [8] 99.3% | aptamer binding inhibition [9] 5% | response [10] 5.57% | inhibition [11] 11.5% | response [12] 0.75% | binding (% of control) [13] 96.5% | inhibition [15] 6% | differentiation response [16] -5.68%

CCC(NC(C)C)C(O)c1ccc(O)c(O)c1 (stereo not given)
inactive: percent of DMSO control GFP [1] 103% | GFP response vs DMSO [2] 102% | percent response of DMSO control [3] 100% | GFP response vs DMSO [4] 104% | GFP response, % of DMSO [5] 112% | vesicle binding response [6] 170% | inhibition [7] -11.3% | superoxide response (% of plate) [8] 86.8% | aptamer binding inhibition [9] 4% | inhibition [11] -1.15% | response [12] 0.42% | binding (% of control) [13] 105% | efflux inhibition (fraction of control) [14] -0.04 | inhibition [15] 2% | differentiation response [16] -0.06%
60.7%: double positive events [6]
active: response [10] 46%

CCNC(=S)N1CCN(CCN2C(=O)c3cccc4cccc(c34)C2=O)CC1
63.5%: double positive events [6]
inactive: percent of DMSO control GFP [1] 103% | GFP response vs DMSO [2] 97.7% | percent response of DMSO control [3] 106% | GFP response vs DMSO [4] 95.9% | GFP response, % of DMSO [5] 107% | vesicle binding response [6] 143% | inhibition [7] -26.6% | superoxide response (% of plate) [8] 96.9% | aptamer binding inhibition [9] 0% | response [10] -20.5% | inhibition [11] -15.4% | response [12] 1.54% | binding (% of control) [13] 104% | efflux inhibition (fraction of control) [14] -0.195 | inhibition [15] -13% | differentiation response [16] -8.96%

O=C(/C=C/c1ccc2c(c1)OCO2)NCc1ccc(F)cc1
60.1%: double positive events [6]
inactive: percent of DMSO control GFP [1] 101% | GFP response vs DMSO [2] 106% | percent response of DMSO control [3] 95.4% | GFP response vs DMSO [4] 108% | GFP response, % of DMSO [5] 99.7% | vesicle binding response [6] 130% | inhibition [7] -3.57% | superoxide response (% of plate) [8] 108% | aptamer binding inhibition [9] 2% | response [10] -3.87% | response [12] -3% | binding (% of control) [13] 98.4% | efflux inhibition (fraction of control) [14] 0.08 | inhibition [15] 2% | differentiation response [16] 15.9%
active: inhibition [11] 55.2%

O=C(NCCc1c[nH]c2ccccc12)OCCSS(=O)(=O)O
inactive: percent of DMSO control GFP [1] 101% | GFP response vs DMSO [2] 101% | percent response of DMSO control [3] 108% | GFP response vs DMSO [4] 102% | GFP response, % of DMSO [5] 100% | vesicle binding response [6] 1060% | inhibition [7] -6.68% | superoxide response (% of plate) [8] 106% | aptamer binding inhibition [9] 3% | response [10] -2.85% | inhibition [11] -1.88% | response [12] 3.36% | binding (% of control) [13] 99.7% | efflux inhibition (fraction of control) [14] -0.07 | inhibition [15] 7% | differentiation response [16] 2.2%
66.8%: double positive events [6]

COC(=O)c1[nH]c2ccc(C)cc2c1NC(=O)CN1CCc2cc(OC)c(OC)cc2C1
inactive: percent of DMSO control GFP [1] 106% | GFP response vs DMSO [2] 111% | percent response of DMSO control [3] 117% | GFP response vs DMSO [4] 103% | GFP response, % of DMSO [5] 105% | vesicle binding response [6] 296% | inhibition [7] -11.8% | superoxide response (% of plate) [8] 130% | aptamer binding inhibition [9] 4% | response [10] 10.4% | inhibition [11] -5.24% | response [12] -3.57% | binding (% of control) [13] 101% | inhibition [15] 24% | differentiation response [16] -10.4%
63.8%: double positive events [6]
active: efflux inhibition (fraction of control) [14] 0.5

OC(C#CCN1CCCC1)(c1ccccc1)c1cccnc1 (stereo not given)
inactive: percent of DMSO control GFP [1] 98.9% | GFP response vs DMSO [2] 101% | percent response of DMSO control [3] 98.3% | GFP response vs DMSO [4] 103% | GFP response, % of DMSO [5] 107% | vesicle binding response [6] 166% | inhibition [7] 11.7% | superoxide response (% of plate) [8] 83.2% | aptamer binding inhibition [9] 6% | response [10] -14.6% | inhibition [11] -2.57% | response [12] 1.86% | binding (% of control) [13] 108% | efflux inhibition (fraction of control) [14] -0.09 | inhibition [15] -14% | differentiation response [16] 14.7%
60.3%: double positive events [6]

NS(=O)(=O)c1cc(C2(O)NC(=O)c3ccccc32)ccc1Cl (stereo not given)
58.2%: double positive events [6]
inactive: percent of DMSO control GFP [1] 101% | GFP response vs DMSO [2] 117% | percent response of DMSO control [3] 115% | GFP response vs DMSO [4] 78.7% | GFP response, % of DMSO [5] 89.6% | vesicle binding response [6] 252% | inhibition [7] -16.8% | superoxide response (% of plate) [8] 110% | aptamer binding inhibition [9] -6% | response [10] -3.96% | inhibition [11] -17.4% | response [12] 1.36% | binding (% of control) [13] 105% | efflux inhibition (fraction of control) [14] -0.13 | inhibition [15] 9% | differentiation response [16] 4.09%
